Assay [1] has as its target Bile acid receptor (Homo sapiens) (UniProt Q96RI1). Kind of assay: ATG_IR1_CIS: Attagene CIS-FACTORIAL HepG2 Assay for human Nuclear Receptor Subfamily 1 Group H Member 4 (NR1H4), IR1 submotif (AID 2282946; active = hit-call score of the fitted dose curve at least 0.9, where 1 is the maximum; inactive = score below 0.9). The settings on record: IR1 reporter transcription, actives raise or lower the signal. The method in brief:
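Readout: reporter transcript levels by RT-PCR with fluorescent capillary electrophoresis, from HepG2 cells transiently transfected with multiplexed cis-regulated reporters and dosed 24 h. Gain- or loss-of-signal fitted versus DMSO negative control.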

In assay [2] the target is human Peroxisome Proliferator-activated Receptor alpha (PPARa), PPARA (gene 5465) (UniProt Q07869). As to the kind of experiment: ATG_PPARa_TRANS: Attagene TRANS-FACTORIAL HepG2 Assay for human Peroxisome Proliferator-activated Receptor alpha (PPARa) (AID 2283001). In short, it runs like this:
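Exposure: 24 h, transiently transfected HepG2 cells. Endpoint: GAL4-UAS reporter mRNA, RT-PCR with capillary electrophoresis fluorescence. Baseline: DMSO; increases fitted.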

For assay [3], the target named is human Peroxisome Proliferator-activated Receptor delta (PPARd), PPARD (gene 5467) (UniProt Q03181). Kind of assay: ATG_PPARd_TRANS: Attagene TRANS-FACTORIAL HepG2 Assay for human Peroxisome Proliferator-activated Receptor delta (PPARd) (AID 2283002). In short, it runs like this: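 Measured quantity: GAL4-UAS reporter transcript induction in HepG2 after 24 h chemical dosing, with NR-Gal4 chimeras supplied by transient transfection. Detection by RT-PCR and capillary electrophoresis; upward fit against DMSO.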

The target in assay [4] is human Vitamin D Receptor (VDR), VDR (gene 7421) (UniProt P11473). Kind of assay: ATG_VDR_TRANS: Attagene TRANS-FACTORIAL HepG2 Assay for human Vitamin D Receptor (VDR) (AID 2283022). In short, it runs like this: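 Steps: transfect HepG2 with GAL4-UAS-driven reporter constructs; dose compounds 24 h; isolate RNA, reverse-transcribe, PCR-amplify with 6-FAM-labelled primer extension and HpaI digestion; quantify fragments by capillary electrophoresis relative to DMSO.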

Assay [5] can be described thus: ATG_XTT_Cytotoxicity: Cytotoxicity Assessment in the Attagene TRANS-FACTORIAL HepG2 Assay (AID 2283584). The method in brief:
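Cells: human HepG2, transiently transfected with MRTU reporter constructs. Exposure 24 h. Readout: XTT, cell number. Baseline/neg ctrl DMSO; loss-of-signal scored.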

The target of assay [6] is Oxysterols receptor LXR-beta (Homo sapiens) (UniProt P55055). Kind of assay: ATG_LXRb_TRANS: Attagene TRANS-FACTORIAL HepG2 Assay for human Liver X Receptor beta (LXRb) (AID 2282981). Conditions: HepG2 Attagene TRANS GAL4-LXRb reporter, mRNA. In short, it runs like this:
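Liver-derived HepG2 cells transfected with Gal4-responsive reporters were dosed for 24 h. Activation was scored as rise in reporter mRNA, by RT-PCR and capillary electrophoresis, above DMSO baseline.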

In assay [7] the target is Hepatocyte nuclear factor 4-alpha (Homo sapiens) (UniProt P41235). As to the kind of experiment: ATG_HNF4a_TRANS: Attagene TRANS-FACTORIAL HepG2 Assay for human Hepatocyte Nuclear Factor 4 alpha (HNF4a) (AID 2282982). The settings on record: HepG2 HNF4a transactivation reporter, mRNA readout. In short, it runs like this: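 Using HepG2 liver cells transfected with GAL4-UAS reporter units, chemical-induced mRNA increases were assessed after 24 hours. Fluorescent RT-PCR fragments were separated by capillary electrophoresis and compared with DMSO negative controls.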

Assay [8] deals with Nuclear receptor subfamily 4 group A member 2 (Homo sapiens) (UniProt P43354). Kind of assay: ATG_NURR1_TRANS: Attagene TRANS-FACTORIAL HepG2 Assay for human Nuclear Receptor Related Protein 1 (NURR1) (AID 2282985). The settings on record: HepG2 Attagene TRANS reporter, mRNA readout. In short, it runs like this:
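Chimeric NR-Gal4 proteins were expressed in human HepG2 cells bearing GAL4-UAS reporter units, and induced reporter mRNA was quantified 24 h post-dosing by RT-PCR and capillary electrophoresis.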

In assay [9] the target is Nuclear receptor subfamily 1 group I member 2 (Homo sapiens) (UniProt O75469). As to the kind of experiment: ATG_PXR_TRANS: Attagene TRANS-FACTORIAL HepG2 Assay for human Pregnane X Receptor (PXR) (AID 2283008). In short, it runs like this:
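Transient HepG2 transfectants carrying multiplexed reporter transcription units; PXR activity read through a Gal4 chimera. 24 h exposure. RT-PCR/CE fluorescence; upward curve fit referenced to DMSO.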

Assay [10] in a line: TOX21_p53_BLA_p2_viability: Viability Assessment in the Tox21 HCT-116 p53 Agonism Beta-lactamase Assay, Phase 2 (AID 2283591).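 Also: compound exposure lasted 16 h at 37 °C; actives lower the ATP signal meaning cytotoxicity.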 The method in brief: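 HCT-116 p53-bla cells (4000/well) rested 5 h at 37C, then received compounds in DMSO (217-fold dilution) for 16 h at 37C, 5% CO2. After the CCF4 read, CellTiter-Glo was added; ATP luminescence was read after 30 min at room temperature.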

The target in assay [11] is Cellular tumor antigen p53 (Homo sapiens) (UniProt P04637). Kind of assay: TOX21_p53_BLA_p3_ratio: Tox21 HCT-116 p53 Agonism Beta-lactamase Assay, Ratio, Phase 3 (AID 2283596). In short, it runs like this: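 Cells were seeded at 4000/well, rested 5 h at 37C, then dosed with DMSO compound solutions (217-fold dilution) for 16 h. CCF4-AM substrate was loaded for 2 h at room temperature, and the 460/530 nm emission ratio was fitted for gain of signal versus DMSO.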

Assay [12] concerns the target Retinoic acid receptor alpha (Homo sapiens) (UniProt P10276). Kind of assay: ATG_DR5_RAR_CIS: Attagene CIS-FACTORIAL HepG2 Assay for human Retinoic Acid Receptor Alpha (RARE), DR5 submotif (AID 2282934; active = hit-call score of the fitted dose curve at least 0.9, where 1 is the maximum; inactive = score below 0.9). Conditions: HepG2 Attagene cis-factorial RARE DR5 reporter, mRNA; actives raise or lower the signal. In short, it runs like this: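 Transfected HepG2 reporter cells are exposed to chemicals for 24 h. Then RNA is extracted and the DR5 element reporter transcript is measured by RT-PCR and capillary electrophoresis, with bidirectional curve fitting relative to DMSO.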

The target of assay [13] is Nuclear receptor subfamily 1 group I member 3 (Homo sapiens) (UniProt Q14994). Kind of assay: ATG_CAR_TRANS: Attagene TRANS-FACTORIAL HepG2 Assay for human Constitutive Androstane Receptor (CAR) (AID 2282969).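 Also: activators raise reporter mRNA above DMSO so AC50 marks induction.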 Conditions: HepG2 Attagene TRANS-FACTORIAL CAR reporter. The method in brief: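 Steps: transient transfection of HepG2 with multiple GAL4-UAS reporter units; 24 h compound incubation; RNA isolation, RT-PCR, 6-FAM primer extension, HpaI digest; capillary electrophoresis. Gain-of-signal relative to DMSO negative control.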

The target in assay [14] is Oxysterols receptor LXR-alpha (Homo sapiens) (UniProt Q13133). Kind of assay: ATG_LXRa_TRANS: Attagene TRANS-FACTORIAL HepG2 Assay for human Liver X Receptor alpha (LXRa) (AID 2282980). Conditions: HepG2 Attagene TRANS reporter, LXRa transactivation. The method in brief:
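Transfect HepG2 with GAL4-UAS multiplex reporter constructs (TRANS format, chimeric receptor-GAL4); treat 24 h; extract RNA, reverse-transcribe, PCR-amplify, FAM-label, HpaI-digest; resolve fragments by capillary electrophoresis. Upward response vs DMSO.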

Assay [15] concerns the target human RAR-related Orphan Receptor beta (RORb), RORB (gene 6096) (UniProt Q92753). As to the kind of experiment: ATG_RORb_TRANS: Attagene TRANS-FACTORIAL HepG2 Assay for human RAR-related Orphan Receptor beta (RORb) (AID 2283010). In short, it runs like this: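 Multiplexed transcription-factor reporter assay: HepG2 cells transiently carrying NR-Gal4/GAL4-UAS constructs, 24 h treatment, mRNA quantified by RT-PCR plus capillary electrophoresis fluorescence; activity scored as induction over DMSO.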

The nature of assay [16]: TOX21_p53_BLA_p3_viability: Viability Assessment in the Tox21 HCT-116 p53 Agonism Beta-lactamase Assay, Phase 3 (AID 2283593).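 Also: cells exposed to compound for 16 h before reading.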 In short, it runs like this: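 HCT-116 cells (4000/well) rested 5 h at 37C, then got DMSO compounds by pin tool (217-fold dilution) for 16 h at 37C, 5% CO2. After the bla read, CellTiter-Glo was added and luminescence read at 30 min, room temperature.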

A short description of assay [17]: TOX21_p53_BLA_p4_viability: Viability Assessment in the Tox21 HCT-116 p53 Agonism Beta-lactamase Assay, Phase 4 (AID 2283597).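 Also: hits lower the luminescence signal meaning cytotoxicity.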 The method in brief: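 Readout: ATP luminescence (CellTiter-Glo), measured 30 min after reagent addition at RT. The reagent followed a 2 h CCF4-AM incubation, and the cells had been exposed to compound for 16 h at 37C.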
A short description of assay [18]: CCTE_Harrill_HTTr_Viability_MCF7: CCTE's 6-hour Cell Viability Assessment for the High-Throughput Transcriptomics (HTTr) Platform, in MCF-7 cells cultured in DMEM + 10% fetal bovine serum, Harrill Lab (AID 2284010; active = hit-call score of the fitted dose curve at least 0.9, where 1 is the maximum; inactive = score below 0.9). The method in brief: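 Eight-point concentration series, six-hour exposure. Propidium iodide exclusion imaged to assess membrane integrity as a cytotoxicity readout; bidirectional fitting was done with DMSO as negative control and activity baseline.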

The nature of assay [19]: ATG_GAL4_TRANS: Attagene TRANS-FACTORIAL HepG2 Assay for GAL4 (Internal Marker) (AID 2282976). The settings on record: HepG2 Attagene TRANS GAL4 internal marker reporter. In short, it runs like this:
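First, HepG2 cells were transfected with reporter units under GAL4-UAS control. Next, they were treated with chemical for 24 h. Finally, RNA was reverse-transcribed, PCR-amplified, FAM-labelled and resolved by capillary electrophoresis, with induction scored against DMSO.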

The target of assay [20] is human RAR-related Orphan Receptor gamma (RORg), RORC (gene 6097) (UniProt P51449). Kind of assay: ATG_RORg_TRANS: Attagene TRANS-FACTORIAL HepG2 Assay for human RAR-related Orphan Receptor gamma (RORg) (AID 2283011). The method in brief:
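First, HepG2 liver cells were transfected with GAL4-UAS-driven reporter constructs and the RORg-Gal4 fusion. Next, they were treated with chemical for 24 h. Finally, reporter mRNA was quantified by RT-PCR and capillary electrophoresis, with upward activity fitted against DMSO.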

Experimental findings from PubChem BioAssay (EPA / NIEHS) are described below.

Inconclusive results are not listed. Activity calls are given as the source filed them. The calls were made as follows, unless noted: active = hit-call score of the fitted dose curve at least 0.9, where 1 is the maximum; inconclusive = response in the unintended direction; inactive = score below 0.9.

Sequence of Oxysterols receptor LXR-beta (Homo sapiens) (P55055 whole entry, looked up, the tested form may be a part): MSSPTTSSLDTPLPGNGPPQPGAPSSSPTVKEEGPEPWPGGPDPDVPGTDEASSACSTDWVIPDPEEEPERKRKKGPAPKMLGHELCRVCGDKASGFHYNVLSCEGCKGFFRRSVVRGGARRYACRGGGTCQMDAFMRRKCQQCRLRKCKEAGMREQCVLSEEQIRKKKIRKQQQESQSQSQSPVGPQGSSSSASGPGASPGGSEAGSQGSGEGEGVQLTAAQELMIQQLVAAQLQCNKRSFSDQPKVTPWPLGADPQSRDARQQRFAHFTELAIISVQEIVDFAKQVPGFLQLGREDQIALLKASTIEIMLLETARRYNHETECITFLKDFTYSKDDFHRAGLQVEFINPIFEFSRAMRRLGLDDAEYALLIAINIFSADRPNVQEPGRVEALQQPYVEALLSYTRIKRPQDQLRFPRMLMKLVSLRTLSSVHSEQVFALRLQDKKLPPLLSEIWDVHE
Sequence of Retinoic acid receptor alpha (Homo sapiens) (P10276 whole entry, looked up): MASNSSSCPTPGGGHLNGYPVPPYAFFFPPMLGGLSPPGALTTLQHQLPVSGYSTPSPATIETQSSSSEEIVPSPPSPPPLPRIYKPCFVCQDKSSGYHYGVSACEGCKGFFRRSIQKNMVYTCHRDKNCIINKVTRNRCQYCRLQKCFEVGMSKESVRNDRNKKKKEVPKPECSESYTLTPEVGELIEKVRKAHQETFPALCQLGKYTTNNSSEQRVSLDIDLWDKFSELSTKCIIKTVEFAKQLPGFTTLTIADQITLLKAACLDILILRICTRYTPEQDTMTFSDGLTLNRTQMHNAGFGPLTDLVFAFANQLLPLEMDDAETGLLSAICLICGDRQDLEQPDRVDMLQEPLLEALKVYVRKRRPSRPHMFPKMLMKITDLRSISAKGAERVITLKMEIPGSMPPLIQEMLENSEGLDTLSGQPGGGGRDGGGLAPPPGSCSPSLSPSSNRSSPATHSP
Sequence of Bile acid receptor (Homo sapiens) (Q96RI1 whole entry, looked up): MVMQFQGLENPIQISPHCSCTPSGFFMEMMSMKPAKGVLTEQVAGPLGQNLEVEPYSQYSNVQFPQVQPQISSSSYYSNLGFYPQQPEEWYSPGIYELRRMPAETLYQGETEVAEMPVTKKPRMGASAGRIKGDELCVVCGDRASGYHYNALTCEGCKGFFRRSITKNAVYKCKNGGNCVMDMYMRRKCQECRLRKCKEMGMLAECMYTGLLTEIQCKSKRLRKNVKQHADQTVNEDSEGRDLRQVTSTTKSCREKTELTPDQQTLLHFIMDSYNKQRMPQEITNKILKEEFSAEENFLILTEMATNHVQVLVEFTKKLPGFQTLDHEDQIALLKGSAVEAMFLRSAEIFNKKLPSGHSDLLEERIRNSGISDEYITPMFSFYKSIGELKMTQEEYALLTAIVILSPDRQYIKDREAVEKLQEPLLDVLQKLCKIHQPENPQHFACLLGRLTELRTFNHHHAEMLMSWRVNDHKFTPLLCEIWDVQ
Sequence of Nuclear receptor subfamily 1 group I member 2 (Homo sapiens) (O75469 whole entry, looked up, the tested form may be a part): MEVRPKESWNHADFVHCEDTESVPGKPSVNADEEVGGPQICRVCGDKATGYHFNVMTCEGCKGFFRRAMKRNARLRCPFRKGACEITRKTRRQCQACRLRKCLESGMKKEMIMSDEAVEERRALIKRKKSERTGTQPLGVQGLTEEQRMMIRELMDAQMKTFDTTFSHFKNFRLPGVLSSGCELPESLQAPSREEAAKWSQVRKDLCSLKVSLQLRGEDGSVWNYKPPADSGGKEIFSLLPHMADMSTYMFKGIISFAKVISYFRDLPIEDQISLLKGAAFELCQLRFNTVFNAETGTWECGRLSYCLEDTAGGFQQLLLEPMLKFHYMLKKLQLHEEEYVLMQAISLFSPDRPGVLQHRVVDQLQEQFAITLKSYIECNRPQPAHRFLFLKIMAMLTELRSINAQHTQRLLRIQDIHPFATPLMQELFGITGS
Sequence of human RAR-related Orphan Receptor beta (RORb), RORB (gene 6096) (Q92753 whole entry, looked up, the tested form may be a part): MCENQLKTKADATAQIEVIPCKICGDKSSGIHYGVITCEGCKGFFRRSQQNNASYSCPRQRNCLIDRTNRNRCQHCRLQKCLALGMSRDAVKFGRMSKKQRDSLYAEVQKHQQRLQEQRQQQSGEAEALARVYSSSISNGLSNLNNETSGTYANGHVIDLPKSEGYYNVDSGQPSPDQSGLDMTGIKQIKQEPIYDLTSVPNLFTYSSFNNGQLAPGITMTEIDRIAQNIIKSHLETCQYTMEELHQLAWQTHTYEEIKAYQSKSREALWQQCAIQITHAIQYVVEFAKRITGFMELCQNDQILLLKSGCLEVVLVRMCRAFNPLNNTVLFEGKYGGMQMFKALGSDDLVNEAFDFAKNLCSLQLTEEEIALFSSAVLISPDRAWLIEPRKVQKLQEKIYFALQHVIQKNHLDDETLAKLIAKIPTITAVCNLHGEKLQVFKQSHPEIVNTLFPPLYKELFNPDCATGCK
Sequence of human Vitamin D Receptor (VDR), VDR (gene 7421) (P11473 whole entry, looked up, the tested form may be a part): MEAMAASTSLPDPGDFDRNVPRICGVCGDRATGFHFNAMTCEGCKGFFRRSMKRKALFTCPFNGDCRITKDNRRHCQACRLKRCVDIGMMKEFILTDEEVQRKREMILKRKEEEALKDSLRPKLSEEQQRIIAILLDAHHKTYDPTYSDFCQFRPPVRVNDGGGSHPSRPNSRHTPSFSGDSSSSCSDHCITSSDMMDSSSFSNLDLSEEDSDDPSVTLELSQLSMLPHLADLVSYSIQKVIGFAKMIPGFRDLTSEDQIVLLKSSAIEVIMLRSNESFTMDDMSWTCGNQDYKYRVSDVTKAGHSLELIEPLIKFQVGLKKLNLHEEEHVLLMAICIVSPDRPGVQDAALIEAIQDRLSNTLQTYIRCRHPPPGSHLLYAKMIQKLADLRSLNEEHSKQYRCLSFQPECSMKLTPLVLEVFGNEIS
Sequence of Nuclear receptor subfamily 4 group A member 2 (Homo sapiens) (P43354 whole entry, looked up, the tested form may be a part): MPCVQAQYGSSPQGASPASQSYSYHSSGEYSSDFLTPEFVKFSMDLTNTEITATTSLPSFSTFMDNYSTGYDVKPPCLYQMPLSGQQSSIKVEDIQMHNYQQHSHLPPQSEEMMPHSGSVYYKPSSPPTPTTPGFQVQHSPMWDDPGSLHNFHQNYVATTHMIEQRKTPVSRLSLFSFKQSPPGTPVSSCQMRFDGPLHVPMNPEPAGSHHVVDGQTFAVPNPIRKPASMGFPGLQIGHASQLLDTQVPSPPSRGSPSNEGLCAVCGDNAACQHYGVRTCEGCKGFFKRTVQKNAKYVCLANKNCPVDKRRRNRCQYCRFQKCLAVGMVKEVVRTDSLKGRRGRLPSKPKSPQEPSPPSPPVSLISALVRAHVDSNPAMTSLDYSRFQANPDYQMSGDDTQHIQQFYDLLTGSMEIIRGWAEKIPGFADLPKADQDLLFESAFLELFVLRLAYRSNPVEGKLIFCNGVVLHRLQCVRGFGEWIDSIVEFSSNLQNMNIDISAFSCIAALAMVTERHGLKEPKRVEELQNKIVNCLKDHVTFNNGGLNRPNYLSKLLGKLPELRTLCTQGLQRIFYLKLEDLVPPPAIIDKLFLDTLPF
Sequence of Cellular tumor antigen p53 (Homo sapiens) (P04637 whole entry, looked up): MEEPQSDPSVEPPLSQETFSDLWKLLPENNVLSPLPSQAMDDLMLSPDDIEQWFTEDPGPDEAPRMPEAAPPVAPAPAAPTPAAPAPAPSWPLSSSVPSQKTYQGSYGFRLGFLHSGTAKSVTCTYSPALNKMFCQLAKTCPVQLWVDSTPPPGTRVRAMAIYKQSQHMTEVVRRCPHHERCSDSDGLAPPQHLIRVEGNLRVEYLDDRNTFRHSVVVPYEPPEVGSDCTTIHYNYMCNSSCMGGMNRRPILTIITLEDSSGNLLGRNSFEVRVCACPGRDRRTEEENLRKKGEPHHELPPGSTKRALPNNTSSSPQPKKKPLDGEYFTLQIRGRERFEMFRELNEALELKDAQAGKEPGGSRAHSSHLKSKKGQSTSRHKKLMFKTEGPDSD
Sequence of human Peroxisome Proliferator-activated Receptor delta (PPARd), PPARD (gene 5467) (Q03181 whole entry, looked up, the tested form may be a part): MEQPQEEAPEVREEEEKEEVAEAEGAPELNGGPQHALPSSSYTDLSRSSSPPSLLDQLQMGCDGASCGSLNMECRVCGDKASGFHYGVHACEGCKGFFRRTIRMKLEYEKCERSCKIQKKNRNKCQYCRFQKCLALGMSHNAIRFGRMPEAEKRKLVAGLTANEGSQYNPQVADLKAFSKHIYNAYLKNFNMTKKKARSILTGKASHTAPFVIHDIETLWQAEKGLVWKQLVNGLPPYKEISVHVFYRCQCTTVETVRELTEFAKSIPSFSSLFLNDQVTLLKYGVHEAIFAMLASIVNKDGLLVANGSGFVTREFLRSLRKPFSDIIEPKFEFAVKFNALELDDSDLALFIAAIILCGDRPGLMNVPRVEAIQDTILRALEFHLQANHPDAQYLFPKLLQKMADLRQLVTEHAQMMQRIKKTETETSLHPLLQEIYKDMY
Sequence of Oxysterols receptor LXR-alpha (Homo sapiens) (Q13133 whole entry, looked up, the tested form may be a part): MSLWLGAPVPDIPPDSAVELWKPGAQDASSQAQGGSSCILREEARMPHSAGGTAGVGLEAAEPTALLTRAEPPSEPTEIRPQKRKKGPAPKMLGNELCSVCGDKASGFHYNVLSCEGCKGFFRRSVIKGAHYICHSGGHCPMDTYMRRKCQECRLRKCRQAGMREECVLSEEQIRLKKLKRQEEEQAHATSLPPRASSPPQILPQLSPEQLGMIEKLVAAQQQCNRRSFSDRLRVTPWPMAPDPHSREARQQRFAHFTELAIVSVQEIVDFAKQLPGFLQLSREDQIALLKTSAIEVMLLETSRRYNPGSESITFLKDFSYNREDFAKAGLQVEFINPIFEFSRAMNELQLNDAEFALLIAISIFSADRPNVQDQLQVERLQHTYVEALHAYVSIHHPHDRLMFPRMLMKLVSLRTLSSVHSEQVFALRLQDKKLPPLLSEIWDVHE
Sequence of Nuclear receptor subfamily 1 group I member 3 (Homo sapiens) (Q14994 whole entry, looked up, the tested form may be a part): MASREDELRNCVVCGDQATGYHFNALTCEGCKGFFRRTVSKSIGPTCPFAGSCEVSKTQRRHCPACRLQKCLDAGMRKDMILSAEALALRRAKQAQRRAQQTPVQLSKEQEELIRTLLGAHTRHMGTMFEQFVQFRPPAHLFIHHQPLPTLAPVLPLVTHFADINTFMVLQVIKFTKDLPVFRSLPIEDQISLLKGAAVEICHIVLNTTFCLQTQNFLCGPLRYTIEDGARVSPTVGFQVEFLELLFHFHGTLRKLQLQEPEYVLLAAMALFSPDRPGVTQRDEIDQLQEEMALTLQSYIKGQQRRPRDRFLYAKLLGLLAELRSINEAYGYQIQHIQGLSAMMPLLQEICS

On to `CC(C)C(=O)Cl`, for which the outcome in assay [1], in [2], in assay [3], in assay [4] and in assay [5] was inactive.

Usually AC50 stands for the concentration at which the activity in the assay is half-maximal. In the case of `C=CC(=O)OCCCCOC(=O)C=C`, the AC50 in assay [1] is 65.8 µM (active); in assay [10], 69.5 µM (active). Besides, the call in assay [6], in [7], in [8], in assay [2], in assay [3] and in assay [9] was inactive. The molecule was classed as inactive in assay [4], in assay [5] and in assay [11].

Regarding `CCOP(=O)(OCC)Oc1ccc([N+](=O)[O-])cc1`, the outcome in assay [12], in assay [1], in assay [13], in [14], in assay [6] and in assay [3] was inactive. In addition, the molecule was classed as inactive in assay [9], in assay [15], in [4], in assay [5], in assay [10] and in assay [16]. The result in assay [11], in assay [17] and in assay [18] was inactive.

Consider `CN(C)CCC#N`, for which the result in [12], in assay [19], in [14], in assay [6], in [7] and in assay [2] was inactive. In addition, the result in [9], in [20], in [4], in assay [10], in assay [17] and in assay [18] was inactive.

For the molecule `COC(=O)c1ccccc1S(=O)(=O)NC(=O)Nc1nc(C)cc(C)n1`, the call in [12], in assay [14], in [8], in assay [2], in assay [15] and in [4] was inactive. Further, the result in assay [18] was inactive.

Take `CNC(=O)Oc1cc(C)c(SC)c(C)c1`: the molecule was classed as inactive in assay [1], in [13], in [6], in assay [8], in [2] and in [3]. Moreover, the molecule was classed as inactive in assay [15], in assay [4] and in assay [18]. Moreover, the AC50 in assay [9] was 13.3 µM (active).
